Reference: PubChem BioAssay AID1159580 (chemical genetic matrix, 2015)
Values joined by “and” are separate entries in the source; they are usually repeats but may differ in a detail not shown here. Equal entries are not always repeated. In all, about 5,500 compounds went through this assay and about 2,000 (36%) were called active. Not shown: some 18% with an inconclusive outcome. Rule as the data show it: active = normalized growth mostly below about 0.91 (no sharp cut-off); inconclusive = no clear call, values can overlap the other calls; inactive = mostly above about 0.92. This is one part of the list.

Assay: chemical genetic growth profiling, strain panel (AID 1159580);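 also: tested at 20 µM; growth read once vehicle control cultures reached saturation at 30 °C; 1 = growth at the plate median or of vehicle wells; lower values mean less growth of the strain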
Details: growth OD

Measured: normalized growth

NCCCCC(=O)O
inactive: S. cerevisiae deletion strains, locus YKL009W, strain mrt4, active compounds read low 1.01 | S. cerevisiae deletion strains, locus YKL068W, active compounds read low 1 | S. cerevisiae deletion strains, locus YKL085W, strain MDH1 (second series), active compounds read low 1.04 | S. cerevisiae deletion strains, locus YKL085W, strain MDH1, active compounds read low 1.04 | S. cerevisiae deletion strains, locus YKL160W, strain elf1, active compounds read low 1.03 | S. cerevisiae deletion strains, locus YKL190W, strain CNB1, active compounds read low 1.02 | S. cerevisiae deletion strains, locus YKR001C, strain vps1, active compounds read low 0.996 | S. cerevisiae deletion strains, locus YKR026C, strain gcn3, active compounds read low 1.02 | S. cerevisiae deletion strains, locus YKR091W, strain srl3, active compounds read low 1.02 | S. cerevisiae deletion strains, locus YLL001W, strain dnm1, active compounds read low 1.01 | S. cerevisiae deletion strains, locus YLL026W, active compounds read low 1.01 | S. cerevisiae deletion strains, locus YLL041C, strain sdh2, active compounds read low 1.01 | S. cerevisiae deletion strains, locus YLR027C, strain aat2, active compounds read low 1.02 | S. cerevisiae deletion strains, locus YLR039C, strain RIC1, active compounds read low 1.06 | S. cerevisiae deletion strains, locus YLR058C, strain SHM2, active compounds read low 1.03 | S. cerevisiae deletion strains, locus YLR102C, strain apc9, active compounds read low 0.999 | S. cerevisiae deletion strains, locus YLR113W, strain HOG1, active compounds read low 1 | S. cerevisiae deletion strains, locus YLR221C, strain rsa3, active compounds read low 1 | S. cerevisiae deletion strains, locus YLR258W, strain gsy2, active compounds read low 1.02 | S. cerevisiae deletion strains, locus YLR262C, strain YPT6 (second series), active compounds read low 1.03 | S. cerevisiae deletion strains, locus YLR262C, strain YPT6, active compounds read low 1.09 | S. cerevisiae deletion strains, locus YLR268W, strain sec22, active compounds read low 1 | S. cerevisiae deletion strains, locus YLR320W, strain mms22, active compounds read low 1.03 | S. cerevisiae deletion strains, locus YLR330W, strain CHS5, active compounds read low 1.02 | S. cerevisiae deletion strains, locus YLR342W, strain FKS1 (second series), active compounds read low 1.01 | S. cerevisiae deletion strains, locus YLR342W, strain FKS1, active compounds read low 1.02 | S. cerevisiae deletion strains, locus YLR357W, strain rsc2, active compounds read low 1.04 | S. cerevisiae deletion strains, locus YLR370C, strain arc18, active compounds read low 1.02 | S. cerevisiae deletion strains, locus YLR371W, strain rom2, active compounds read low 0.995 | S. cerevisiae deletion strains, locus YLR384C, strain iki3, active compounds read low 1.03 | S. cerevisiae deletion strains, locus YLR418C, strain cdc73, active compounds read low 1.02 | S. cerevisiae deletion strains, locus YML016C, strain PPZ1, active compounds read low 1.03 | S. cerevisiae deletion strains, locus YML032C, strain rad52, active compounds read low 0.979 | S. cerevisiae deletion strains, locus YML120C, strain ndi1, active compounds read low 1.01 | S. cerevisiae deletion strains, locus YML124C, strain tub3, active compounds read low 0.987 | S. cerevisiae deletion strains, locus YMR058W, strain fet3, active compounds read low 1.02 | S. cerevisiae deletion strains, locus YMR078C, strain ctf18, active compounds read low 0.983 | S. cerevisiae deletion strains, locus YMR125W, strain sto1, active compounds read low 1 | S. cerevisiae deletion strains, locus YMR129W, active compounds read low 1.02 | S. cerevisiae deletion strains, locus YMR205C, strain PFK2, active compounds read low 1.03 | S. cerevisiae deletion strains, locus YMR223W, strain ubp8, active compounds read low 0.976 | S. cerevisiae deletion strains, locus YMR231W, strain pep5, active compounds read low 1.01 | S. cerevisiae deletion strains, locus YMR263W, strain SAP30, active compounds read low 1.03 | S. cerevisiae deletion strains, locus YMR307W, strain GAS1, active compounds read low 1.04 | S. cerevisiae deletion strains, locus YNL067W, strain RPL9B, active compounds read low 1.04 | S. cerevisiae deletion strains, locus YNL071W, strain lat1, active compounds read low 1.01 | S. cerevisiae deletion strains, locus YNL128W, strain TEP1, active compounds read low 1.02 and 1.01 | S. cerevisiae deletion strains, locus YNL153C, strain GIM3, active compounds read low 1.02 | S. cerevisiae deletion strains, locus YNL175C, strain NOP13, active compounds read low 1.03 | S. cerevisiae deletion strains, locus YNL183C, strain NPR1, active compounds read low 0.894 | S. cerevisiae deletion strains, locus YNL197C, strain WHI3, active compounds read low 1.01 | S. cerevisiae deletion strains, locus YNL209W, strain ssb2, active compounds read low 1.02 | S. cerevisiae deletion strains, locus YNL224C, strain SQS1, active compounds read low 1 | S. cerevisiae deletion strains, locus YNL233W, strain BNI4, active compounds read low 1.03 | S. cerevisiae deletion strains, locus YNL248C, strain rpa49, active compounds read low 1.01 | S. cerevisiae deletion strains, locus YNL250W, strain rad50, active compounds read low 1 | S. cerevisiae deletion strains, locus YNL271C, strain bni1, active compounds read low 0.99 | S. cerevisiae deletion strains, locus YNL298W, strain CLA4, active compounds read low 0.99 | S. cerevisiae deletion strains, locus YNL307C, strain MCK1, active compounds read low 0.987 | S. cerevisiae deletion strains, locus YNL322C, strain KRE1 (second series), active compounds read low 1.02 | S. cerevisiae deletion strains, locus YNL322C, strain KRE1, active compounds read low 1.02 | S. cerevisiae deletion strains, locus YNR049C, strain mso1, active compounds read low 1.01 | S. cerevisiae deletion strains, locus YNR052C, strain pop2, active compounds read low 0.993 | S. cerevisiae deletion strains, locus YOL006C, strain TOP1, active compounds read low 1.08 | S. cerevisiae deletion strains, locus YOL012C, strain htz1 0.929 | S. cerevisiae deletion strains, locus YOL147C, strain pex11, active compounds read low 0.99 | S. cerevisiae deletion strains, locus YOR001W, strain rrp6, active compounds read low 1.03 | S. cerevisiae deletion strains, locus YOR061W, strain CKA2, active compounds read low 1.02 | S. cerevisiae deletion strains, locus YOR069W, strain VPS5, active compounds read low 1.01 | S. cerevisiae deletion strains, locus YOR070C, strain gyp1, active compounds read low 1.02 | S. cerevisiae deletion strains, locus YOR080W, strain dia2, active compounds read low 1.02 | S. cerevisiae deletion strains, locus YOR083W, strain WHI5 (second series), active compounds read low 1.05 | S. cerevisiae deletion strains, locus YOR083W, strain WHI5, active compounds read low 1.02 | S. cerevisiae deletion strains, locus YOR106W, strain vam3, active compounds read low 1.02 | S. cerevisiae deletion strains, locus YOR136W, strain idh2, active compounds read low 0.982 | S. cerevisiae deletion strains, locus YOR144C, strain elg1, active compounds read low 0.999 | S. cerevisiae deletion strains, locus YOR184W, strain ser1, active compounds read low 0.984 | S. cerevisiae deletion strains, locus YOR231W, strain MKK1, active compounds read low 0.988 | S. cerevisiae deletion strains, locus YOR265W, strain rbl2, active compounds read low 1.02 | S. cerevisiae deletion strains, locus YOR270C, strain vph1, active compounds read low 1.05 | S. cerevisiae deletion strains, locus YOR290C, strain snf2, active compounds read low 1.01 | S. cerevisiae deletion strains, locus YOR316C, strain cot1, active compounds read low 0.992 | S. cerevisiae deletion strains, locus YPL051W, strain arl3, active compounds read low 1.01 | S. cerevisiae deletion strains, locus YPL055C, strain LGE1, active compounds read low 1.05 and 0.99 | S. cerevisiae deletion strains, locus YPL078C, strain atp4, active compounds read low 1.03 | S. cerevisiae deletion strains, locus YPL106C, strain sse1, active compounds read low 1.03 | S. cerevisiae deletion strains, locus YPL240C, strain hsp82, active compounds read low 1.01 | S. cerevisiae deletion strains, locus YPL241C, strain CIN2, active compounds read low 0.963 | S. cerevisiae deletion strains, locus YPL256C, strain CLN2, active compounds read low 0.965 | S. cerevisiae deletion strains, locus YPR119W, strain clb2, active compounds read low 0.989 | S. cerevisiae deletion strains, locus YPR141C, strain kar3, active compounds read low 0.98 | S. cerevisiae deletion strains, locus YPR163C, strain tif3, active compounds read low 0.982 | S. cerevisiae deletion strains, locus YPR167C, strain met16, active compounds read low 0.989 | S. cerevisiae deletion strains, strain wtn01, active compounds read low 1 | S. cerevisiae strains, strain wild type, active compounds read low 1.01
